Many of the other results were omitted from the sample, so hits are more common in it than they were.
TbPYK inhibitor: inhibitors of Trypanosoma brucei pyruvate kinase; TbPYK enzyme, Kinase-Glo Plus ATP luminescence, 45 min; Potency, µM (titrated, usually from 76.8 µM), for the others: top-dose activity, negative = inhibition, actives largely listed as inhibitors; Q57TT1; hit rate 0.12% among 410,000; AID 624173; note: potency is the fitted concentration of half-maximal effect; % is set by controls: 0 for no effect and ±100 for the full control effect; nearly all actives have a fitted effect of over 50% in size
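T. brucei PYK with substrate was exposed to pin-transferred compounds across a concentration series, then started with 130 uM ADP (final). After 45 min at room temperature, Kinase-Glo Plus luminescence was read, normalized and curve-fitted.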
CHX counter: affects cycloheximide protein synthesis inhibition readout, counter-screen. cell reporter, cycloheximide protein synthesis inhibition counterscreen. max response, %. hit rate 12% among 300,000. AID 2314; in the data active = max response mostly above about 13%, no sharp cut-off; inactive = mostly below about 14%; note: read at 38.3 µM for the half of the compounds with a filed dose; 0% is about no effect
LmPK inhibitor: inhibitors of Leishmania mexicana pyruvate kinase; hit rate 0.37% among 290,000; Potency, µM (doses to about 57.5 µM), for inactives: top-dose activity change, negative = inhibition, hits mostly inhibitors; purified LmPK, Kinase-Glo ATP luminescence, 1 h; AID 1721; note: potency is the fitted concentration of half-maximal effect; % is set by controls: 0 for no effect and ±100 for the full control effect
Target sequence (Q27686 whole entry, looked up): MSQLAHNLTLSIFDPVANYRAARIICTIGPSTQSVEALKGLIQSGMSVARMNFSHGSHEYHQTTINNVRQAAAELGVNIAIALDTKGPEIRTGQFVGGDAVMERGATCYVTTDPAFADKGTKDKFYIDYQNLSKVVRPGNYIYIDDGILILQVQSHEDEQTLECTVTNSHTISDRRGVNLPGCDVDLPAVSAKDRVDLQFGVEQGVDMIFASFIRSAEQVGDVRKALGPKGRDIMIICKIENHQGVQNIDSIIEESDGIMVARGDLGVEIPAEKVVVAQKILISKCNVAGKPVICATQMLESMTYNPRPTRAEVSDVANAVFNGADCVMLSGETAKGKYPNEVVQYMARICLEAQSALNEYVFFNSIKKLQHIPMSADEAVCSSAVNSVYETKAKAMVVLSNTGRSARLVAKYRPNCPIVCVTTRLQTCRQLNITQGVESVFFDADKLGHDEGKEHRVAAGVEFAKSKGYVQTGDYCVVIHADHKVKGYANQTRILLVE
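qHTS format; LmPK 0.1 nM; substrates PEP 0.5 mM and ADP 0.1 mM. One-hour room-temperature incubation, then coupled luciferase luminescence; 0.5 nM enzyme wells mark activation.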
FBPA Giardia inh: blocks Giardia fructose-bisphosphate aldolase activity | purified Giardia FBPA | Potency, µM (top dose mostly 59.6 µM), for the others: at the top dose activity, negative = inhibition, usual class: inhibitors | hit rate 0.71% among 290,000; note: potency is the fitted concentration of half-maximal effect; % is set by controls: 0 for no effect and ±100 for the full control effect; nearly all actives have a fitted effect of over 55% in size
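Giardia FBPA (40 nM reagent) was preincubated 10 min at RT with compound (up to 57.5 uM final), then substrate plus GAPDH/TPI/NAD/arsenate coupling system with diaphorase/resazurin was added; resorufin fluorescence (525/598 nm) was read after 20 min.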
RE007 growth inh: less growth of the S. pombe RE007 Vpr strain | S. pombe RE007 Vpr strain, BacTiter-Glo ATP luminescence, 24 h | Potency, µM (top dose mostly 92.2 µM), inactives show at the highest dose activity change, negative = less growth, most hits filed as inhibitors | hit rate 0.21% among 360,000 | AID 651644; active = well fitted falling curve with a large enough effect; note: potency is the fitted concentration of half-maximal effect; % is set by controls: 0 for no effect and ±100 for the full control effect; nearly all actives have a fitted effect of over 50% in size
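Fission yeast RE007 carrying one integrated HIV-1 vpr copy, seeded at OD 0.01 in PMG+AL medium with 23 nL pinned compound. Grown 24 h at 30 degrees; viability read by BacTiter-Glo luminescence after 5 min.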
Shiga inhibitor: Shiga toxin inhibition; Vero cells, Shiga toxin protein synthesis inhibition reporter; inhibition, % at 38.7 µM; hit rate 9.2% among 290,000; AID 2315; in the data active = inhibition mostly above about 28%, no sharp cut-off; inactive = mostly below about 43%; note: 0% is about no effect
The depositor's hits bear a star; [ ] = another dose, or the depositor's remark. Unless noted, calls come from the whole dose curve; as a rule, active = well fitted curve in the direction sought with a large enough effect; inconclusive = small, poorly fitted or top-dose-only effect, or another doubt; inactive = no such curve, though single readings can be large; an effect the other way counts as inactive or inconclusive.

For O=C(OCc1nnc(-c2ccccc2)o1)C1=COCCO1 the results were TbPYK inhibitor 1.9%, CHX counter 21.7*, LmPK inhibitor -3.8%, FBPA Giardia inh 4.7%, RE007 growth inh -14.8% and Shiga inhibitor 24.6.
For O=C(/C=C/c1cccc(F)c1)c1ccc(N2CCOCC2)cc1 the results were TbPYK inhibitor -8.0%, CHX counter 49.6*, LmPK inhibitor -7.8%, FBPA Giardia inh -0.3%, RE007 growth inh inconclusive and Shiga inhibitor 99.3*.
`S=C1NC(c2ccccc2)=NCN1c1ccc(Cl)cc1` gave TbPYK inhibitor -6.7%, CHX counter 26.9*, LmPK inhibitor 3.7%, FBPA Giardia inh -0.8%, RE007 growth inh -13.6% and Shiga inhibitor 81.2.
For Cn1ccnc1Sc1nc2ccccc2nc1NS(=O)(=O)c1ccccc1 the results were TbPYK inhibitor 7.6%, CHX counter 55.6*, LmPK inhibitor 7.0%, FBPA Giardia inh -0.1%, RE007 growth inh 0.1% and Shiga inhibitor 102.5*.
Screening CC(C)(C)c1ccc(/C=N/Nc2ccc(C(=O)O)cc2)cc1 returned TbPYK inhibitor -1.6%, CHX counter 9.1, LmPK inhibitor -3.0%, FBPA Giardia inh 10.9%, RE007 growth inh inconclusive and Shiga inhibitor 23.5.
`Nc1c(-c2nc(-c3ccc4c(c3)OCO4)cs2)c2ccccn2c1C(=O)c1ccccc1` gave TbPYK inhibitor 0.5%.
CCC(C)[C@H](N)c1nnc(SCc2ccc(Cl)c(Cl)c2)o1 (some centres not stated) was read as TbPYK inhibitor -8.0%.
For CC(=O)Nc1ccc(NC(=O)/C(Cl)=C/c2ccccc2)cc1 the results were TbPYK inhibitor -8.6%, CHX counter 47.5*, LmPK inhibitor 1.7%, FBPA Giardia inh 4.0%, RE007 growth inh 1.8% and Shiga inhibitor 157.3*.
Screening CSc1nc(N)c(C(=O)Nc2ccc([N+](=O)[O-])cc2)s1 returned TbPYK inhibitor 2.8%, CHX counter 32.0*, LmPK inhibitor 4.3%, FBPA Giardia inh 4.7%, RE007 growth inh 0.1% and Shiga inhibitor 50.4*.
`COc1ccc(N2C(=O)CC(Sc3nnnn3-c3ccc(F)cc3)C2=O)cc1` (configuration not stated) gave TbPYK inhibitor -28.3%, CHX counter 17.0, LmPK inhibitor 0.9%, FBPA Giardia inh 2.4%, RE007 growth inh 15.8µM* and Shiga inhibitor 35.5.
O=C(OCC1(COC(=O)c2cccnc2)CCCC(COC(=O)c2cccnc2)(COC(=O)c2cccnc2)C1O)c1cccnc1 was read as TbPYK inhibitor -6.8%.
OC[C@H]1OC(O)[C@H](O)[C@@H](O)[C@@H]1O (some centres not stated) was read as CHX counter -4.1, FBPA Giardia inh -2.2% and Shiga inhibitor -8.9.
`CCC1SC(C)C/C(=N/NC(N)=O)C1C` (configuration not stated) gave TbPYK inhibitor -2.2%, CHX counter 35.4*, LmPK inhibitor -1.4%, FBPA Giardia inh -3.8%, RE007 growth inh -4.8% and Shiga inhibitor 17.2.
`CCOc1ccccc1CNC(=O)CN1C(=O)C2CCCCN2c2ccc(C(=O)N(C)C)cc21` (configuration not stated) gave TbPYK inhibitor -1.8%.
For CN1CCc2ccc3c4c2[C@]1(C)Cc1cccc(c1-4)OCO3 the results were CHX counter 0.1, FBPA Giardia inh inconclusive and Shiga inhibitor 1.1.
C/C=C/c1ccc2c(c1)OCO2 was read as TbPYK inhibitor 1.6%, FBPA Giardia inh 4.3% and RE007 growth inh 3.1%.
`CC(C)Cn1c(=O)c2ccccc2n2c(CCC(=O)Nc3ccc(F)c(F)c3)nnc12` gave TbPYK inhibitor 0.1%.
`CN1CCCC(OC(=O)c2ccc(Cl)cc2)C1` (configuration not stated) gave TbPYK inhibitor 0.6%, CHX counter -1.5, LmPK inhibitor -9.9%, FBPA Giardia inh -2.9%, RE007 growth inh 6.2% and Shiga inhibitor -2.2.
For Cc1ccsc1C(=O)Nc1ccc(OCc2ccccc2)cc1 the results were TbPYK inhibitor -6.3%, CHX counter 18.4*, LmPK inhibitor -11.3%, FBPA Giardia inh 12.8%, RE007 growth inh 6.6% and Shiga inhibitor 67.9*.
For Oc1ccccc1C1=Nc2nc3ccccc3n2C(c2ccccc2)C1 (configuration not stated) the results were TbPYK inhibitor -0.1%, CHX counter 49.2*, LmPK inhibitor -6.5%, FBPA Giardia inh -9.4%, RE007 growth inh inconclusive and Shiga inhibitor 84.4*.
For CSc1ccccc1C(=O)Nc1ccc2c(c1)OCO2 the results were TbPYK inhibitor -2.0%, CHX counter 22.8*, LmPK inhibitor -21.8%, FBPA Giardia inh -8.9%, RE007 growth inh -21.6% and Shiga inhibitor 25.8*.
CCn1cc(Br)c(C(=O)Nc2ccccc2C(=O)OC)n1 was read as TbPYK inhibitor 1.4%, CHX counter -0.4, LmPK inhibitor -1.0%, FBPA Giardia inh 0.0%, RE007 growth inh -22.5% and Shiga inhibitor -2.1.
Screening FC(F)(F)c1cc(Cl)c2nc(-c3ccccc3)cn2c1 returned TbPYK inhibitor 3.5%, CHX counter 41.4*, LmPK inhibitor -14.7%, FBPA Giardia inh -5.5%, RE007 growth inh -18.6% and Shiga inhibitor 87.6*.
N#C/C(=C(/O)COC(=O)Cc1c[nH]c2ccccc12)c1nc2ccccc2[nH]1 was read as TbPYK inhibitor -1.0%, CHX counter 14.1*, LmPK inhibitor 4.8%, FBPA Giardia inh -26.0%, RE007 growth inh -13.6% and Shiga inhibitor 65.5*.
For COc1ccc(-c2nnc(SCc3ccccn3)n2C)cc1 the results were TbPYK inhibitor -5.7%, CHX counter 26.4*, LmPK inhibitor -0.4%, FBPA Giardia inh 3.3%, RE007 growth inh 6.4% and Shiga inhibitor 45.3*.
`Cc1cc(-c2ccccc2)nc(-c2ccccc2)c1C` gave TbPYK inhibitor 7.6%, CHX counter 25.8*, LmPK inhibitor 7.08µM*, FBPA Giardia inh -25.5%, RE007 growth inh 2.7% and Shiga inhibitor 31.3.
`CSc1ccc(N=Nc2c(C)[nH]n(C)c2=O)cc1` gave TbPYK inhibitor -0.9%, CHX counter 46.1*, LmPK inhibitor -23.6%, FBPA Giardia inh -29.2%, RE007 growth inh 2.4% and Shiga inhibitor 67.5*.
For COc1cc(OC)nc(NC(=O)CSc2nc3ccccc3o2)n1 the results were TbPYK inhibitor 3.4%, CHX counter -2.8, LmPK inhibitor 3.5%, FBPA Giardia inh -1.3%, RE007 growth inh 0.0% and Shiga inhibitor -1.8.
Cc1nc2nc(NC(=O)CC(C)C)[nH]n2c(=O)c1Cc1ccccc1 was read as TbPYK inhibitor 1.1%.
For Cc1cccc(N2CCN(c3nc4ccccc4c4nnc(C)n34)CC2)c1C the results were TbPYK inhibitor 0.7%.
For Cc1cccc(C(=O)Nc2cccc(C(=O)N/N=C/c3ccncc3)c2)c1 the results were TbPYK inhibitor -8.0%, CHX counter -1.9, LmPK inhibitor -6.0%, FBPA Giardia inh 4.4%, RE007 growth inh 5.0% and Shiga inhibitor -3.0.
